Experimental data reported in PubChem BioAssay.
Values without a mark were called inactive. No rule for the calls is given here.

Target: Pantothenate synthetase (Mycobacterium tuberculosis (strain ATCC 25618 / H37Rv)) (UniProt P9WIL5)
Test: Recombinant Mtb pantothenate synthetase (PanC) inhibitors, coupled enzyme, confirmatory (AID 375);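 also: 0% = full reaction with vehicle and 100% = no enzyme background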
Details: coupled enzyme assay; at 10 µM, hits give high values

Chain of Pantothenate synthetase (Mycobacterium tuberculosis (strain ATCC 25618 / H37Rv)) (P9WIL5 whole entry, looked up): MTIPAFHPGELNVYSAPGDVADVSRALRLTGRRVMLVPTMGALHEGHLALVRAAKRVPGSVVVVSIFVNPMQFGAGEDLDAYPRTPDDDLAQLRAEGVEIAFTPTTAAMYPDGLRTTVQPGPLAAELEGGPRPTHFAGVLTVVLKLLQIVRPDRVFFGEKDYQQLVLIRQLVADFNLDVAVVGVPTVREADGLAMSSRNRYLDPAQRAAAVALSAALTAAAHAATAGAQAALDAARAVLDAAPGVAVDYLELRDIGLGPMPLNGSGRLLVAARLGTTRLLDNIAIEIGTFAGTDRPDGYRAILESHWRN

Row | SMILES | inhibition [%]
1 | Cc1nc2ccccc2c2oc(C(=O)NCC3COc4ccccc4O3)cc12 (stereo not given) | 0
2 | Cn1nnnc1SCC(=O)Nc1ccccc1C(=O)NCc1ccccc1 | 0
3 | CCc1ccc(NC(=O)c2cccnc2)cc1 | 16
4 | CCC1CCCN1Cn1cnc2c([nH]c3ccc(OC)cc32)c1=O (stereo not given) | 1
5 | CCOc1ccc(Cl)cc1S(=O)(=O)N1CCCC1 | 0
6 | CN(C)CCCNC(=O)CCC1CCCCC1 | 6
7 | CC(C)Cn1c2c(c(O)c(C(=O)Nc3ncccc3O)c1=O)CCCC2 | 0
8 | CCC1(c2ccccc2)C(=O)NCNC1=O | 7
9 | CCc1nc(NCCCN2CCOCC2)c2oc3ccccc3c2n1 | 2
10 | Cc1nnc(N(Cc2ccco2)C(=O)c2cccc(C#N)c2)s1 | 2
11 | Cc1ccc(S(=O)(=O)Cn2nnnc2C(C(C)C)N2CCN(C(=O)c3ccco3)CC2)cc1 (stereo not given) | 0
12 | C=CCSC1=C(C#N)C(c2ccccc2Cl)CC(=O)N1 (stereo not given) | 0
13 | COc1ccc2oc(C)c(C(=O)Cn3ccnc3)c2c1 | 0
14 | Cc1ccc2cc(C(c3nnnn3CC3CCCO3)N3CCc4ccccc4C3)c(=O)[nH]c2c1 (stereo not given) | 0
15 | CCCCC(=O)Nc1ccc(NC(=O)C2CC2)nc1 | 2
16 | O=C(CN1CCC(O)(c2ccc3c(c2)OCO3)CC1)OC1CCCCC1 | 0
17 | COc1ccc(-c2noc(CCN3C(=O)c4ccccc4C3=O)n2)cc1OC | 7
18 | COc1cccc(OCc2nc3c4cnn(-c5ccccc5)c4ncn3n2)c1 | 0
19 | O=C(CSc1nnc2c3cc(F)ccc3nc(-c3ccccc3)n12)N1CCOCC1 | 0
20 | COc1ccc(N(CC(=O)O)S(=O)(=O)c2ccc(OC)c(OC)c2)cc1 | 5

Row | SMILES | inhibition [%]
21 | Cc1ccc(-c2ccc(SCC(=O)Nc3nonc3C)nn2)cc1 | 3
22 | O=C(c1ccco1)N1CCN(C(=O)c2cc3c(s2)-c2ccccc2OC3)CC1 | 11
23 | COc1cccc(-n2c(SCC(=O)Nc3cc(C)on3)nc3c([nH]c4ccccc43)c2=O)c1 | 2
24 | CCOc1ccc(-c2nc(N)ncc2-c2ccccc2)c(O)c1 | 0
25 | COc1ccc(OC)c(C2/C(=C(\O)c3ccc4c(c3)OCCO4)C(=O)C(=O)N2CCCN(C)C)c1 (stereo not given) | 0
26 | CC1(C(=O)CSc2nc3ccccc3s2)CCC(=O)O1 (stereo not given) | 0
27 | O=C(c1ccc(CSCc2ccccc2F)o1)N1CCN(c2ccc(N3CCOCC3)nn2)CC1 | 0
28 | COC(=O)c1nn(-c2ccc(-c3ccccc3)cc2)cc1O | 0
29 | Cc1oncc1C(=O)Nc1ccc(C(F)(F)F)cc1 | 8
30 | COc1ccc(N2C(=O)C3CCCN3C2c2ccc(F)cc2)cc1Cl (stereo not given) | 1
31 | O=C(Nc1ccccc1-c1nc2ccccc2o1)c1ccc2c(c1)OCCO2 | 5
32 | CN1CCN(CCCN2c3ccccc3Sc3ccc(C(F)(F)F)cc32)CC1 | 1
33 | COc1ccccc1N1CCN(C(=O)c2ccc(CS(=O)(=O)c3ccccc3OC)o2)CC1 | 8
34 | O=C(Nc1ccc(CN2CCOCC2)cc1)c1cc2ccccn2n1 | 0
35 | CCOC(=O)C1=C(C)NC(=O)NC1c1ccc(Br)s1 (stereo not given) | 1
36 | Cc1ccccc1-c1nc(CN2CCC(C(=O)NCc3cccnc3)CC2)c(C)o1 | 0
37 | COc1ccccc1C1/C(=C(\O)c2c(C)nc3c(C)cccn23)C(=O)C(=O)N1CCCN(C)C (stereo not given) | 0
38 | COc1ccc(C(=O)Nc2cccc(-c3nc4ncccc4o3)c2C)cc1OC | 2
39 | O=C(c1ccccc1)c1ccc(N2CCNCC2)cc1 | 3
40 | O=C1CC(c2ccccc2)NC(=O)N1 (stereo not given) | 0
